Measured potencies and affinities stand elsewhere.

For orientation: Inhibition means the drop in the measured response relative to a control, in per cent.

In one test the test system is Staphylococcus aureus. The conditions noted are these: Concentration 20 uM; ASSAY_TEST Inhibition of Bacterial Growth; detection method Absorption (OD600); MEDIA CAMHB; plate type 384well; NBS; CORNING #3640; time 18 hr.
A further test deals with Escherichia coli. To be noted: Concentration 20 uM; ASSAY_TEST Inhibition of Bacterial Growth; detection method Absorption (OD600); MEDIA CAMHB; plate type 384well; NBS; CORNING #3640; time 18 hr.

Turning to `CC(C)(C)n1nc(-c2ccccc2)c2c(N)ncnc21`, the Inhibition in the test with Staphylococcus aureus is 6.95%; in the test with Escherichia coli, -3.37%.
For `Cc1cc(Nc2ccc(C(F)(F)F)cc2)n2ccnc2n1` the same measures were 20.89% and 9.89%.
For `O=C1N(Cc2cc3ccccc3s2)CC2CN(Cc3ccccc3)CCN12` (configuration not stated), the Inhibition in the test with Staphylococcus aureus is reported as 3.35%; in the test on Escherichia coli it was -5.97%.
In the case of `CN(C)c1cc(NC(=O)Nc2ccccc2)c2ccccc2n1`, the Inhibition in the test with Staphylococcus aureus was found to be 12.79%; in the test on Escherichia coli it was 6.08%.
For `CCC(Sc1nc2ccccc2o1)C(=O)Nc1nnc(C)s1` (configuration not stated), the Inhibition in the test with Staphylococcus aureus is -13.91%; in the test on Escherichia coli, -8.34%.
For `Cc1nnc(NC(=O)c2cn(-c3ccccc3)nc2-c2ccccc2C)o1` the same measures were 8.57% and 8.61%.
With `c1coc(CNc2nc(N3CCCCC3)nc3ccccc23)c1`, the Inhibition with Staphylococcus aureus worked out at 13.52%; in the test on Escherichia coli, 5.17%.
As for `Cl.Cn1ccnc1CNCCS(=O)(=O)c1cccc(Nc2ccc(-c3cccc(F)c3)cn2)c1`, the Inhibition with Staphylococcus aureus is 24.8%; in the test with Escherichia coli it was 8.19%.
For `COc1ccc(S(=O)(=O)Nc2ccc(CN3CCN(C(=O)c4cccc(C#N)c4)CC3)cc2)cc1` the same measures were 1.42% and -0.19%.
With `CCCn1c(CNc2ccccc2O)nc2ccccc21`, the results for the Inhibition with Staphylococcus aureus and in the test with Escherichia coli were 17.07% and 4.85%, respectively.
On to `Nc1ncc(-c2cn[nH]c2)cc1-c1nc2cc(Cl)cnc2[nH]1`, for which the Inhibition with Staphylococcus aureus is listed as -0.61%; in the test with Escherichia coli, 5.12%.
For `Cl.NCCCC(N)(C(=O)O)C(F)F.O` (configuration not stated) [EFLORNITHINE HYDROCHLORIDE] the same measures were 10.2% and -2.06%.
In the case of `O=C(NCc1nnc2n1CCCCC2)c1ccc(-c2ccc(F)cc2)o1`, the Inhibition with Staphylococcus aureus was 15.64%; in the test on Escherichia coli, 7.05%.
Consider `Cc1cc(C)n2nc(C(=O)Nc3cc(C(F)(F)F)ccc3N3CCOCC3)nc2n1`, for which the figures for the Inhibition in the test on Staphylococcus aureus and in the test with Escherichia coli were 13.59% and 10.47%, respectively.
For `CS(=O)(=O)c1cccc(-c2cnc3[nH]cc(-c4ccc(CCC(=O)O)cc4)c3c2)c1` the same measures were 21.11% and 7.22%.
With `Cl.NCC(c1cccs1)S(=O)(=O)c1ccccc1` (configuration not stated), the Inhibition in the test on Staphylococcus aureus is listed as 11.05%; in the test on Escherichia coli, -0.69%.
Regarding `CC1CS(=O)(=O)CCN1/N=C/c1ccc([N+](=O)[O-])o1` (configuration not stated) [NIFURTIMOX], the Inhibition with Staphylococcus aureus is on record as 33.42%; in the test on Escherichia coli, 6%.
For `CCOc1ccccc1C(=O)Nc1cccc(-c2nc3ncccn3c2C)c1` the same measures were 2.54% and 10.22%.
For `COc1cccc(CC(=O)N2CCC(n3c(C)nc4ccc(F)cc43)CC2)c1` the same measures were 21.64% and 9.91%.
`c1ccc(Oc2ccc(-c3cc(C4CCOCC4)[nH]n3)cc2)cc1`: the values for the Inhibition with Staphylococcus aureus and in the test with Escherichia coli were 24.63% and 11.25%, respectively.
`COc1ccc(-c2nnc3ccc(-c4cccc(C(C)C)c4)cn23)cc1OC`: the Inhibition was 5.54% with Staphylococcus aureus and 12.18% with Escherichia coli.
For `CC(C)(C)OC(=O)N1CCN(c2nccc(-c3ccc(-c4ccc(Cl)cc4)s3)n2)CC1` the same measures were 15.85% and 9.45%.
For `CS(=O)(=O)N1CCC(CCn2nc(Cc3cccc4ccccc34)c3c(N)ncnc32)CC1` the same measures were 11.8% and -2.01%.
For `COc1ccc2nc(C)cc(OCC(=O)Nc3ccccc3OC)c2c1`, the Inhibition in the test with Staphylococcus aureus is on record as 18.5%; in the test with Escherichia coli it was 13.22%.
For `CCN(CC)C(=O)N1CCN(C)CC1` [DIETHYLCARBAMAZINE] the same measures were 20.12% and 7.97%.
For `N#CCN(CCCCN1CCN(c2ccc(F)cc2)CC1)C(=O)OCc1ccccc1` the same measures were 23.36% and 7.95%.
On to `Clc1ccc(-n2cc(COc3ccnc4ccccc34)nn2)cc1`, for which the Inhibition in the test on Staphylococcus aureus came out at 21.12%; in the test on Escherichia coli it was 8.78%.
For `O=C(c1ccc(NCCO)cc1)C1C[C@H]1c1ccc(Cl)cc1` (some centres not stated) the same measures were 8.07% and -0.72%.
For `CC(C)C(Oc1cccc2ccccc12)C(=O)O` (configuration not stated) the same measures were 10.48% and -2.25%.
For `O=[N+]([O-])c1cn2c(n1)OC[C@@H](OCc1ccc(OC(F)(F)F)cc1)C2` [PRETOMANID] the same measures were 14.36% and 4.79%.
Turning to `Clc1ccc(CN2CCN(C3=NCCN3)CC2)cc1Cl`, the Inhibition in the test on Staphylococcus aureus was 14.27%; with Escherichia coli, 4.2%.
For `CCc1ccc([C@@H]2C[C@H](C(F)(F)F)n3ncc(C(=O)NCc4ccc(OC)cc4)c3N2)cc1` the same measures were 5.55% and -1.62%.
Consider `Nc1ncnc2c1c(-c1cnc3ccccc3c1)nn2CC1CCNCC1`, for which the Inhibition is given as 3.94% with Staphylococcus aureus and -4.76% in the test on Escherichia coli.
For `Cc1ccc2[nH]c3c(NCCN(C)C)ncnc3c2c1` the same measures were 20.13% and 7.48%.
As to `Nc1ncnc2c1c(Cc1cccc3ccccc13)nn2CC1CCNCC1`, the Inhibition in the test with Staphylococcus aureus was -11.63%; in the test on Escherichia coli, -7.67%.
As to `COc1cccc(OC)c1C(=O)Nc1ccc(Cl)c(-c2nc3ccccc3s2)c1`, the figures for the Inhibition in the test with Staphylococcus aureus and in the test with Escherichia coli were 3.55% and -2.89%, respectively.
Consider `COc1ccccc1OCCCCn1c(C2CC2)nc2ccccc21`, for which the Inhibition with Staphylococcus aureus stood at 12.87%; with Escherichia coli, 4.8%.
For `O=C(NC1CC1)c1ccc(CSCc2ccccc2Cl)o1` the same measures were 11.19% and -1.44%.
`NC(=O)c1cc(-c2ccsc2)ccc1OCCOc1ccccc1`: the Inhibition in the test with Staphylococcus aureus is 14.87%; in the test with Escherichia coli, 5.41%.
For `O=C(CCC1CCCCC1)Nc1cccc(-c2nnc(-c3ccco3)o2)c1` the same measures were 8.68% and 8.91%.
For `COc1cccn2c(C(=O)N3CCCCC3)c(C(F)(F)F)nc12` the same measures were 18.98% and -2.18%.
For the compound `Nc1ccc(C(=O)Nc2ccc(-c3nc4ccccc4o3)cc2)cc1`, the Inhibition turned out to be 11.63% in the test on Staphylococcus aureus and 11.29% in the test on Escherichia coli.
For `NCCC(O)C(=O)N[C@@H]1C[C@H](N)[C@@H](OC2O[C@H](CN)[C@@H](O)[C@H](O)[C@H]2O)[C@H](O)C1OC1O[C@H](CO)[C@@H](O)[C@H](N)[C@H]1O.O=S(=O)(O)O.O=S(=O)(O)O` (some centres not stated) the same measures were 14.32% and 11.24%.
Regarding `CN1CCCC1CCO[C@](C)(c1ccccc1)c1ccc(Cl)cc1.O=C(O)/C=C/C(=O)O` (some centres not stated), the Inhibition is on record as 18.42% in the test with Staphylococcus aureus and 10.75% with Escherichia coli.
For `CNc1cc(C)nc(C2CN(C(=O)c3n[nH]c4ccccc34)CCO2)c1` (configuration not stated) the same measures were 17.74% and 10.11%.
For `O=C(C1CCCCC1)N1CC(=O)N2CCc3ccccc3C2C1` (configuration not stated) [PRAZIQUANTEL] the same measures were 18.11% and 6.83%.
For `Cc1cccc(NC(=O)c2cc(S(=O)(=O)N(C)c3ccc(F)cc3)ccc2Cl)n1` the same measures were 12.32% and 7.88%.
As for `CN1CCC(c2cc(-c3ccncc3)c(-c3ccc(F)cc3)[nH]2)CC1`, the values for the Inhibition in the test with Staphylococcus aureus and in the test on Escherichia coli were -0.65% and -2.15%, respectively.
As for `Cc1cc(C(=O)Nc2cnn(Cc3ccc(Cl)cc3Cl)c2)no1`, the Inhibition is on record as 4.82% with Staphylococcus aureus and 8.52% in the test on Escherichia coli.
In the case of `COc1cc(OC)cc(C(=O)NCC2Cc3cc(Cl)cc(-c4ccncc4)c3O2)c1` (configuration not stated), the Inhibition in the test with Staphylococcus aureus came out at 16.01%; in the test with Escherichia coli it was 10.63%.
For `Cl.Cl.Cl.NS(=O)(=O)c1cncc(-c2ccc3nccc(-c4cn[nH]c4)c3n2)c1`, the Inhibition in the test on Staphylococcus aureus was 9.83%; with Escherichia coli, 6.62%.
Regarding `Cc1nn(C(=O)Nc2cccc(C(F)(F)F)c2)c(C)c1Sc1ncccn1`, the Inhibition is 14.85% in the test with Staphylococcus aureus and 7.79% in the test on Escherichia coli.
For `Cl.c1ccc(Oc2ccc(-c3cc(N4CCNCC4)[nH]n3)cc2)cc1` the same measures were 14.57% and 9.1%.
For `CCN(CC)S(=O)(=O)c1ccc(Cl)c(C(=O)Nc2ccc3nc(C)sc3c2)c1` the same measures were 2.16% and 0.28%.
With `CC1CC1C(=O)NC1CCN(CC2(c3ccccc3)CCCCC2)CC1` (configuration not stated), the Inhibition in the test on Staphylococcus aureus is 14.54%; in the test with Escherichia coli, 6.55%.
For `Cc1nn(C)cc1C(C)Nc1nncc(-c2ccc(C(F)(F)F)cc2)n1` (configuration not stated) the same measures were 2.57% and 3.9%.
With `CCN(CC)CCCN1CCN(C(=O)c2cccc(-c3noc(C(F)(F)F)n3)c2)CC1`, the Inhibition with Staphylococcus aureus is given as -0.71%; with Escherichia coli it was -1.62%.
For the compound `CCCCS(=O)(=O)Nc1ccc2cnn(C)c2c1`, the figures for the Inhibition in the test with Staphylococcus aureus and in the test with Escherichia coli were 17.72% and 10.93%, respectively.
For `COc1cc(C2=NCCN2)ccc1-n1cc(-c2cccc(C3=NCCN3)c2)nn1.O=CO.O=CO`, the Inhibition in the test on Staphylococcus aureus came out at 1.49%; in the test on Escherichia coli, 8.11%.
Consider `Cc1cc(NC(=O)c2ccc(S(=O)(=O)N(Cc3ccccc3)C(C)C)cc2)no1`, for which the Inhibition in the test on Staphylococcus aureus was 10.98%; in the test on Escherichia coli, 6.09%.
Consider `Cc1nn2c(O)c3c(nc2c1-c1ccc(F)cc1)CCCC3`, for which the figures for the Inhibition in the test with Staphylococcus aureus and in the test with Escherichia coli were 17.1% and 16.25%, respectively.
As to `OCCc1ccc(Nc2nccc(-c3nnc4ccccn34)n2)cc1`, the Inhibition in the test with Staphylococcus aureus was 21.71%; with Escherichia coli, 6.52%.
With `COc1cc(Br)cc2cc(C(=O)Nc3cccc(C(F)(F)F)c3)c(=O)oc12`, the Inhibition in the test with Staphylococcus aureus was determined as 7.48%; in the test with Escherichia coli, 1.89%.
With `Cc1cc(OCC(=O)Nc2ccc(C(C)C)cc2)n(C)c(=O)c1C#N`, the Inhibition in the test on Staphylococcus aureus amounted to 7.07%; in the test on Escherichia coli, 14.16%.
For `CC(C)(C)n1nc(Cc2cccc3ccccc23)c2c(N)ncnc21` the same measures were 2.05% and -5.14%.
For `Cc1ccc2cc(C3NC(=O)c4ccccc4N3)c(Cl)nc2c1` (configuration not stated) the same measures were 11.87% and 10.17%.
For `Cc1ccc2nc(C)c(-c3ccn(Cc4ccccc4)n3)n2c1` the same measures were 13.47% and 10.25%.
Turning to `COc1cccc(OCC(=O)c2ccc(Br)cc2)c1`, the results for the Inhibition in the test on Staphylococcus aureus and with Escherichia coli were -13.25% and -7.45%, respectively.
As for `COc1cc(CN2CCC3(C=Cc4ccccc43)CC2)cc2c1OCO2`, the Inhibition with Staphylococcus aureus is on record as -1.3%; with Escherichia coli, -2.88%.
On to `CCc1nc2ccccc2n1CC(O)COc1cc(C)ccc1Cl` (configuration not stated), for which the Inhibition with Staphylococcus aureus was determined as 11.53%; in the test on Escherichia coli, 4.16%.
For `COCC(C)NC(=O)CSc1ncnc2sc(-c3ccccc3)cc12` (configuration not stated) the same measures were 19.45% and 9.3%.
On to `CCOC(=O)c1noc(N)c1-c1ccccc1`, for which the Inhibition with Staphylococcus aureus stood at 31.41%; in the test on Escherichia coli it was 11.39%.
On to `Cl.O[C@@H](c1cc(C(F)(F)F)nc2c(C(F)(F)F)cccc12)[C@H]1CCCCN1`, for which the Inhibition in the test on Staphylococcus aureus turned out to be 45.36%; in the test with Escherichia coli, 15.86%.
Turning to `Cc1ncc(-c2ccnc(Nc3ccc(S(C)(=O)=O)cc3)n2)n1C(C)C` [AZD-5438], the results for the Inhibition in the test with Staphylococcus aureus and in the test on Escherichia coli were 28.03% and 5.82%, respectively.
For `c1cc(C2=NCCN2)cc(-c2cc(-c3ccc(C4=NCCN4)cc3)no2)c1` the same measures were 5.99% and 8.18%.
For `c1ccc(Oc2ccc(-c3cncc(-c4ccc5[nH]ccc5c4)n3)cc2)cc1` the same measures were 11.46% and 11.21%.

Values taken from ChEMBL document CHEMBL4513149, “CO-ADD screening of MMV (CH) - MMV compounds” (2021).
